Assay results: PubChem BioAssay AID493123 (National Center for Advancing Translational Sciences (NCATS), 2011)
Activity calls are given as the source filed them. No rule for the calls is given here.

Test: Concentration response confirmation assay for small molecule inhibitors of Shiga toxin

SMILES | outcome
C=CCNC(=O)c1ccc(C)c(Br)c1 | inactive
CCN1C(=O)/C(=C/c2ccc(OC)c(OC)c2)N=C1SCC(=O)NCc1ccco1 | inactive
O=C(CC(c1ccccc1)c1cc(Cl)ccc1O)N1CCCC1 (stereo not drawn) | inactive
Cc1cccc(NC(=O)CCN2C(=O)c3ccccc3S2(=O)=O)c1C | inactive
CC1CCC/C=C/C2CC(O)CC2C(O)/C=C/C(=O)O1 (stereo not drawn) | inactive
CN(C)S(=O)(=O)c1ccc(C(=O)Nc2ccc(CN3CCCC3)cc2)cc1 | inactive
CCn1c2ccccc2c2cc(NC(=O)c3cccc([N+](=O)[O-])c3)ccc21 | inactive
COc1ccc(C(C)(C)C)cc1NC(=O)c1ccc2c(c1)SC1=NS(=O)(=O)CCN12 | inactive
